Measurements as given in the supplement of paper PMC10849652.
Targets with a hit are over-represented here; the source holds about 8,800 in all. About 0.5% of all pairs of compound and target were hits.

Assays:
Test in all cases: log2 fold change, soluble protein after heating vs DMSO (PISA); higher = thermal stabilisation; K562 lysate, 10 uM; active = over 0.2 and 3.5 SD of the protein, either way, in both replicates (recomputed)
nilotinib = compound: Cc1cn(-c2cc(NC(=O)c3ccc(C)c(Nc4nccc(-c5cccnc5)n4)c3)cc(C(F)(F)F)c2)cn1 [nilotinib]
Outline: (§1)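 Soluble protein was defined as the supernatant remaining after 21,000xg for 90 min, following pooling of heated aliquots and adjustment to 0.5% NP-40 at 4°C. Before that, crude K562 extract at 1 mg/mL protein in PBS pH 7.4 with 1 mM MgCl2 was treated with 10 μM compound for 30 min and heated for 3 min across 48°C-58°C. Quantification used TMTpro 16plex LC-MS/MS with channel sums equalised, and values are log-two fold changes in thermal stability relative to solvent controls from duplicates.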

[1] = compound: Cc1nc(Nc2n[nH]c3c2CN(C(=O)N[C@H](CN(C)C)c2ccccc2)C3(C)C)c2sccc2n1
Outline: as §1

dasatinib = compound: Cc1nc(Nc2ncc(C(=O)Nc3c(C)cccc3Cl)s2)cc(N2CCN(CCO)CC2)n1 [dasatinib]
Outline: as §1

[2] = compound: Cc1ncc(-c2ccnc(Nc3ccc(S(C)(=O)=O)cc3)n2)n1C(C)C
Outline: as §1

[3] = compound: Cn1cc(-c2ccc3c(c2)CCN3C(=O)Cc2cccc(C(F)(F)F)c2)c2c(N)ncnc21
Outline: as §1

quisinostat = compound: Cn1cc(CNCC2CCN(c3ncc(C(=O)NO)cn3)CC2)c2ccccc21 [quisinostat]
Outline: as §1

tipifarnib = compound: Cn1cncc1[C@@](N)(c1ccc(Cl)cc1)c1ccc2c(c1)c(-c1cccc(Cl)c1)cc(=O)n2C [tipifarnib]
Outline: as §1

[4] = compound: NC(=O)Nc1cc(-c2cccc(F)c2)sc1C(=O)N[C@H]1CCCNC1
Outline: as §1

[5] = compound: NC(=O)c1cnc(N[C@@H]2CCCC[C@@H]2N)nc1Nc1cccc(-n2nccn2)c1
Outline: as §1

[6] = compound: NC1(c2ccc(-c3nc4ccn5c(=O)[nH]nc5c4cc3-c3ccccc3)cc2)CCC1
Outline: as §1

[7] = compound: NCC(=O)Nc1ccc(-n2nc(C(F)(F)F)cc2-c2ccc3c(ccc4ccccc43)c2)cc1
Outline: as §1

vorinostat = compound: O=C(CCCCCCC(=O)Nc1ccccc1)NO [vorinostat]
Outline: as §1

silmitasertib = compound: O=C(O)c1ccc2c(c1)nc(Nc1cccc(Cl)c1)c1ccncc12 [silmitasertib]
Outline: as §1

[8] = compound: O=C1NC(=O)C(c2cnc3ccccn23)=C1c1cn2c3c(cc(F)cc13)CN(C(=O)N1CCCCC1)CC2
Outline: as §1

entospletinib = compound: c1cn2cc(-c3ccc4cn[nH]c4c3)nc(Nc3ccc(N4CCOCC4)cc3)c2n1 [entospletinib]
Outline: as §1

Measured: log2 fold change

AP4B1 (UniProt Q9Y6B7)
Chain of UniProt Q9Y6B7 (Q9Y6B7 whole entry, looked up): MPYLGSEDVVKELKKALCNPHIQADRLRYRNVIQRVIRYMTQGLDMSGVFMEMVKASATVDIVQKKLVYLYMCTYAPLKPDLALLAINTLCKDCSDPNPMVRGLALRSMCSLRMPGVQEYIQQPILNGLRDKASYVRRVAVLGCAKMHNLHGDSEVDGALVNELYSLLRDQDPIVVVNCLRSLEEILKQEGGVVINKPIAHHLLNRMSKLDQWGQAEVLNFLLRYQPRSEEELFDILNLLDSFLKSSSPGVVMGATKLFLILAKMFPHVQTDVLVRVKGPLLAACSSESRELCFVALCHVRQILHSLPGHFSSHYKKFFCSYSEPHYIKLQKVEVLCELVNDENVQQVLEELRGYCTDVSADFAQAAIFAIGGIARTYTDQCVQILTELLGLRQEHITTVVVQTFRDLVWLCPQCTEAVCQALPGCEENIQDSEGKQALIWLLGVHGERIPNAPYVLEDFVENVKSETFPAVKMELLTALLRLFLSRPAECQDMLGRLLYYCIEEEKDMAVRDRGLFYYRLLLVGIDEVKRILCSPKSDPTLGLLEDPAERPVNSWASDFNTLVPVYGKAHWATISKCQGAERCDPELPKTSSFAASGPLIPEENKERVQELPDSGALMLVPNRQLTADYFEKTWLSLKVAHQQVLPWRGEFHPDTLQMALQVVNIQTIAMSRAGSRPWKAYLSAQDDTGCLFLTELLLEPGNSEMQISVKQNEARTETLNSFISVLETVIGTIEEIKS
active: vorinostat -0.286
inactive: nilotinib 0.023 | [1] 0.011 | dasatinib 0.032 | [2] -0.013 | [3] 0.027 | quisinostat 0.018 | tipifarnib -0.051 | [4] 0.1 | [5] 0.028 | [6] 0.007 | [7] 0.08 | silmitasertib 0.037 | [8] -0.051 | entospletinib 0.022

ABHD12 isoform 2 (UniProt Q8N2K0)
inactive: nilotinib 0.005 | [1] -0.004 | dasatinib 0.028 | [2] 0.058 | [3] -0.068 | quisinostat 0.044 | tipifarnib -0.077 | [4] -0.025 | [5] -0.02 | [6] 0.019 | [7] -0.003 | silmitasertib -0.026 | [8] -0.023 | entospletinib -0.023
active: vorinostat 0.392

ANXA1 (UniProt P04083)
inactive: nilotinib -0.01 | [1] -0.009 | dasatinib -0.009 | [2] -0.006 | [3] -0.006 | quisinostat 0.034 | tipifarnib 0.026 | [4] -0.015 | [5] 0.003 | [6] 0.009 | [7] -0.013 | silmitasertib -0.007 | [8] -0.031 | entospletinib 0.011
active: vorinostat -0.255

AMPD3 isoform 4 (UniProt Q01432)
inactive: nilotinib -0.002 | [1] 0.027 | dasatinib 0.014 | [2] -0.021 | [3] -0.013 | quisinostat 0.038 | tipifarnib 0.032 | [4] -0.012 | [5] -0.017 | [6] 0.012 | [7] -0.038 | silmitasertib -0.005 | [8] -0.021 | entospletinib 0.018
active: vorinostat 0.256

ACSL4 (UniProt O60488)
Chain of UniProt O60488 (O60488 whole entry, looked up): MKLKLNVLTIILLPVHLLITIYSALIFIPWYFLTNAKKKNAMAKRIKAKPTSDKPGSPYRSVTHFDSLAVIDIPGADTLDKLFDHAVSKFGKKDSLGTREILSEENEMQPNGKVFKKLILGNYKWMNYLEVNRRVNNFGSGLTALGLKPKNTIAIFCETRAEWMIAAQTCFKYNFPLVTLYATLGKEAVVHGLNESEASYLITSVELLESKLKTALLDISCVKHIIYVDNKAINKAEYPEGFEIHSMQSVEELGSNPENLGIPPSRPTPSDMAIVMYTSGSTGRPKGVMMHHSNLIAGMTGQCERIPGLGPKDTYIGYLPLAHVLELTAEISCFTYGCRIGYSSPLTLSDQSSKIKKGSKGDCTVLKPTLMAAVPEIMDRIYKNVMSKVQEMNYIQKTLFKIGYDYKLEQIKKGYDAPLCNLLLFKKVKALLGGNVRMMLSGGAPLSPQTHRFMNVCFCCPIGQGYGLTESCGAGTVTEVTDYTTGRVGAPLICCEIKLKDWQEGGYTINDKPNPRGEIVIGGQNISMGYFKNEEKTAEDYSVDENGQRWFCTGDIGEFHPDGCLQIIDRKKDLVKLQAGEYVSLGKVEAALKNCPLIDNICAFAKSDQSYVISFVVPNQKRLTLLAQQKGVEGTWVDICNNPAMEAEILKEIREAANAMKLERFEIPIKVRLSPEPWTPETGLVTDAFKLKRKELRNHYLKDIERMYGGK
active: vorinostat -0.321
inactive: nilotinib -0.011 | [1] 0.008 | dasatinib 0.004 | [2] 0.018 | [3] 0.02 | quisinostat -0.018 | tipifarnib -0.051 | [4] 0.029 | [5] -0.032 | [6] -0.074 | [7] 0.137 | silmitasertib 0.066 | [8] -0.002 | entospletinib 0.014

ARHGAP25 isoform 4 (UniProt P42331)
Chain of UniProt P42331 (P42331 whole entry, looked up): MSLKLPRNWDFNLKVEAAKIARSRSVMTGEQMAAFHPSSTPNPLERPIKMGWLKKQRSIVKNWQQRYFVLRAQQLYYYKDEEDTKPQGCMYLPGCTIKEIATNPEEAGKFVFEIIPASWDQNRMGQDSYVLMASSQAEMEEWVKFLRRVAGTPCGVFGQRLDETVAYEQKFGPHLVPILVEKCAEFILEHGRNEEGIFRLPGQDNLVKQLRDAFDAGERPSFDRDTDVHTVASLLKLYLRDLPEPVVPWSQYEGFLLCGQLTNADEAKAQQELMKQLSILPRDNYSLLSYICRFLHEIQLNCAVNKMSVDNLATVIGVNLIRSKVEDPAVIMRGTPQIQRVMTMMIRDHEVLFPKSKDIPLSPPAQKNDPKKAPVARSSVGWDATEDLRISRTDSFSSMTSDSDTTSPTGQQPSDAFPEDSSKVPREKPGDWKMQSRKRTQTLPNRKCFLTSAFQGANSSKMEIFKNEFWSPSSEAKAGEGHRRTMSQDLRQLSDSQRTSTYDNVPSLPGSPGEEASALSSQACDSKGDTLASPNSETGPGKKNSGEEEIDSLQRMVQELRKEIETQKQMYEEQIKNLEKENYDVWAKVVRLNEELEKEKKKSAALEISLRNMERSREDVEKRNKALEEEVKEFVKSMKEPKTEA
inactive: nilotinib -0.037 | [1] 0.039 | dasatinib -0.039 | [2] 0.022 | [3] 0.008 | quisinostat -0.115 | tipifarnib -0.016 | [4] 0.017 | [5] 0.028 | [6] -0.009 | [7] 0.027 | silmitasertib 0.011 | [8] -0.038 | entospletinib 0.009
active: vorinostat -0.377

AKT1 (UniProt P31749)
Chain of UniProt P31749 (P31749 whole entry, looked up): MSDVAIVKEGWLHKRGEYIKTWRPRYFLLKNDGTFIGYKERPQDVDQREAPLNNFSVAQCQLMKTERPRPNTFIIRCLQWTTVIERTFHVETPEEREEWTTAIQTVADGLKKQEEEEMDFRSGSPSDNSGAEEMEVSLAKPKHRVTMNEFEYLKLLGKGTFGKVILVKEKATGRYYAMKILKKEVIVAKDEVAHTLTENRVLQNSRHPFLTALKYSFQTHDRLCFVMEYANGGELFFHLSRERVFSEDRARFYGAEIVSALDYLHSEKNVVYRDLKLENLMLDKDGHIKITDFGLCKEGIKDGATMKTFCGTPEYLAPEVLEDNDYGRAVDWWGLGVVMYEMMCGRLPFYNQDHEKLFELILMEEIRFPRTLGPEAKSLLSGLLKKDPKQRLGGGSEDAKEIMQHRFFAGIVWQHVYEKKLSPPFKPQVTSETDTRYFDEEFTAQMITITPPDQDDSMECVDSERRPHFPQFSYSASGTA
inactive: nilotinib -0.05 | [1] 0.012 | dasatinib -0.014 | [2] -0.01 | [3] 0.001 | quisinostat -0.1 | tipifarnib 0.025 | [4] 0 | [5] -0.007 | [7] -0.051 | vorinostat -0.192 | silmitasertib -0.012 | [8] -0.024 | entospletinib -0.005
active: [6] 0.669

ABHD16A (UniProt O95870)
inactive: nilotinib -0.015 | [1] 0.02 | dasatinib 0.009 | [2] 0.027 | [3] -0.051 | quisinostat 0.143 | tipifarnib -0.012 | [4] -0.014 | [5] -0.003 | [6] -0.054 | [7] 0.007 | silmitasertib -0.1 | [8] -0.056 | entospletinib -0.01
active: vorinostat 0.906

ABCF2 isoform 2 (UniProt Q9UG63)
Chain of UniProt Q9UG63 (Q9UG63 whole entry, looked up): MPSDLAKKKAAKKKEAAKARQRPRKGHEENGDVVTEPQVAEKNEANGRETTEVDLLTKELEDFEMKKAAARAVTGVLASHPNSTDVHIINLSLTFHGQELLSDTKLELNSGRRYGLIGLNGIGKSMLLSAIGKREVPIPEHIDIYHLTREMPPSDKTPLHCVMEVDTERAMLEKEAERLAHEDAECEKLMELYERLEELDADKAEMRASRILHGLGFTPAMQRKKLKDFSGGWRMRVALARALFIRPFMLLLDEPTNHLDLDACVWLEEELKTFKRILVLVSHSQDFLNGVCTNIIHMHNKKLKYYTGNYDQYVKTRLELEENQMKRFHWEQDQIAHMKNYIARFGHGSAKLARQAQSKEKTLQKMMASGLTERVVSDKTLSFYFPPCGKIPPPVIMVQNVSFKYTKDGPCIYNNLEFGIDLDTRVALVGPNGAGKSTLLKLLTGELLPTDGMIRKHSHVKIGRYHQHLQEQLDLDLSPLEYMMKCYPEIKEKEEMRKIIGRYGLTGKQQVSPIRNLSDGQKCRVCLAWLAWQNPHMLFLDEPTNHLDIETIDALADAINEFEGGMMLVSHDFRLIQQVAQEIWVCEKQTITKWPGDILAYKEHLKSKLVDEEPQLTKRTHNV
active: vorinostat -0.326
inactive: nilotinib 0.001 | [1] -0.001 | dasatinib -0.036 | [2] -0.024 | [3] 0.005 | quisinostat -0.022 | tipifarnib 0.002 | [4] 0.042 | [5] -0.002 | [6] -0.023 | [7] 0.103 | silmitasertib 0.054 | [8] 0.016 | entospletinib -0.028

APAF1 (UniProt O14727)
active: vorinostat -0.292
inactive: nilotinib -0.013 | [1] 0.116 | dasatinib -0.036 | [2] 0.025 | [3] 0.073 | quisinostat -0.091 | tipifarnib -0.026 | [4] 0.052 | [5] 0 | [6] 0.026 | [7] 0.021 | silmitasertib 0.032 | [8] 0.057 | entospletinib 0.032

ALG13 (UniProt Q9NP73)
active: vorinostat -0.339
inactive: nilotinib 0.089 | [1] -0.012 | dasatinib -0.044 | [2] 0.218 | [3] 0 | quisinostat -0.067 | tipifarnib -0.036 | [4] -0.004 | [5] 0.028 | [6] -0.009 | [7] -0.027 | silmitasertib -0.01 | [8] 0.014 | entospletinib -0.082

ALDH5A1 isoform 2 (UniProt P51649)
inactive: nilotinib 0.003 | [1] -0.019 | dasatinib -0.005 | [2] -0.015 | [3] -0.003 | quisinostat 0.028 | tipifarnib -0.063 | [4] 0.04 | [5] 0.004 | [6] -0.023 | [7] -0.02 | silmitasertib -0.005 | [8] -0.057 | entospletinib 0.003
active: vorinostat 0.371

ASB6 (UniProt Q9NWX5)
inactive: nilotinib -0.024 | [1] 0.01 | dasatinib 0.01 | [2] 0.029 | [3] -0.025 | quisinostat -0.002 | tipifarnib 0.041 | [4] -0.01 | [5] 0.016 | [6] 0.08 | [7] 0.116 | vorinostat -0.005 | silmitasertib -0.057 | [8] -0.019 | entospletinib 0.074

ABCF3 (UniProt Q9NUQ8)
Chain of UniProt Q9NUQ8 (Q9NUQ8 whole entry, looked up): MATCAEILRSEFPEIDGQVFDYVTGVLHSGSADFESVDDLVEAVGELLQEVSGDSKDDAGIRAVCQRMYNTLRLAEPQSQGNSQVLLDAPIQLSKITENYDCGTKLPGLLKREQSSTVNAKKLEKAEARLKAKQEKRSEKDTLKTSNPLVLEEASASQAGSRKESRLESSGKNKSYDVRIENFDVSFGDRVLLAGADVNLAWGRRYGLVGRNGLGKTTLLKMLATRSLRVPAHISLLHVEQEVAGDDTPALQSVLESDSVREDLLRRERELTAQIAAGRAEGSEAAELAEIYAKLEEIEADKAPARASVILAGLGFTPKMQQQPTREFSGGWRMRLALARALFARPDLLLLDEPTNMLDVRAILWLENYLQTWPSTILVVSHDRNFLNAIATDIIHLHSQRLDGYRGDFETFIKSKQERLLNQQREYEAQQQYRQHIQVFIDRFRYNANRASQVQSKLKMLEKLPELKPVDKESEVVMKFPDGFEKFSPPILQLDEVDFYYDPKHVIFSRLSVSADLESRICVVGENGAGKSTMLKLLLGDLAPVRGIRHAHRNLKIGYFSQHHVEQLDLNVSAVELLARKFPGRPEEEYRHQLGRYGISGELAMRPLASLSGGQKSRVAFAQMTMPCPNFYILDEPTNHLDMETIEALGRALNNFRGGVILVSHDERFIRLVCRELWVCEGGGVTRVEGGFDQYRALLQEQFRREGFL
active: vorinostat -0.439
inactive: nilotinib -0.025 | [1] 0.014 | dasatinib -0.053 | [2] 0.001 | [3] 0.044 | quisinostat -0.04 | tipifarnib -0.003 | [4] 0.012 | [5] 0.011 | [6] -0.062 | [7] 0.026 | silmitasertib 0.033 | [8] -0.004 | entospletinib -0.013

AGPAT1 (UniProt Q99943)
Chain of UniProt Q99943 (Q99943 whole entry, looked up): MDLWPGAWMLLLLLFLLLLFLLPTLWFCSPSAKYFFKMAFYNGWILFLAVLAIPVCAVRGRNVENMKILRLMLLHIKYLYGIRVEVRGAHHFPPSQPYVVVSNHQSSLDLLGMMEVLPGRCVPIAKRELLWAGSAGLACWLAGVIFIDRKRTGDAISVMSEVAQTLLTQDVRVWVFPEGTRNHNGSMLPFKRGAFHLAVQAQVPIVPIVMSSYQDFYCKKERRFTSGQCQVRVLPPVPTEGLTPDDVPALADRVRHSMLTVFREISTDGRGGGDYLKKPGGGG
active: vorinostat -0.27
inactive: nilotinib -0.021 | [1] -0.004 | dasatinib -0.069 | [2] 0.055 | [3] -0.062 | quisinostat 0.043 | tipifarnib -0.058 | [4] -0.028 | [5] 0.028 | [6] -0.003 | [7] -0.027 | silmitasertib 0.106 | [8] -0.029 | entospletinib 0.003

AK4 (UniProt P27144)
Chain of UniProt P27144 (P27144 whole entry, looked up): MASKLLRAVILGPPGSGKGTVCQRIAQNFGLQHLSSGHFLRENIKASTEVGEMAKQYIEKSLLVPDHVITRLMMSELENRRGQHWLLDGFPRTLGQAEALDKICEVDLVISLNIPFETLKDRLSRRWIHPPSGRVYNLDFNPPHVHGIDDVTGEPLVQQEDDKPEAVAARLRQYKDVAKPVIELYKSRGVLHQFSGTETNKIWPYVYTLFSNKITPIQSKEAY
inactive: nilotinib -0.006 | [1] 0.003 | dasatinib -0.04 | [2] 0.042 | [3] 0.04 | quisinostat -0.012 | tipifarnib 0.001 | [4] 0.018 | [5] -0.023 | [6] -0.012 | [7] -0.051 | vorinostat 0.037 | silmitasertib -0.008 | [8] -0.016 | entospletinib -0.02

ARAF (UniProt P10398)
Chain of UniProt P10398 (P10398 whole entry, looked up): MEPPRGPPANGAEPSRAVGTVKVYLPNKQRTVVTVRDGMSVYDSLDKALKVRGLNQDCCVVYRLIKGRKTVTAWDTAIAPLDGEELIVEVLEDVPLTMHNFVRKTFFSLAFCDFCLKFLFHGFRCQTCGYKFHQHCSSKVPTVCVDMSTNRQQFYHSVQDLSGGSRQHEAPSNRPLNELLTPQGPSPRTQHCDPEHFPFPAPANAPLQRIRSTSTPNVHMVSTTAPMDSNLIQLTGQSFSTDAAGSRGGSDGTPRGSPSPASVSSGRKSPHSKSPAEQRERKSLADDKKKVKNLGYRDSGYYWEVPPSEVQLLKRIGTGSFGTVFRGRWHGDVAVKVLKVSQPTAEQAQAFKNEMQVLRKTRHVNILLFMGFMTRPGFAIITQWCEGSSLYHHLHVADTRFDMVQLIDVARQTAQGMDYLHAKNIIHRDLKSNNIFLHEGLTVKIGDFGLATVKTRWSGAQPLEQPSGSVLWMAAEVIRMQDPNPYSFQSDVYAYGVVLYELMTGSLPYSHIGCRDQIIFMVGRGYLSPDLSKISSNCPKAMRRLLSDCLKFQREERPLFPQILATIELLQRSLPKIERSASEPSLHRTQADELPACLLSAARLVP
inactive: nilotinib -0.005 | [1] 0.018 | dasatinib 0.16 | [2] 0.022 | [3] 0.02 | quisinostat -0.069 | tipifarnib -0.023 | [4] 0.011 | [5] 0.018 | [6] -0.012 | [7] -0.072 | silmitasertib -0.023 | [8] 0.019 | entospletinib -0.011
active: vorinostat -0.487

AIMP1 isoform 2 (UniProt Q12904)
active: vorinostat -0.235
inactive: nilotinib -0.013 | [1] -0.016 | dasatinib -0.076 | [2] 0.019 | [3] 0.023 | quisinostat 0.01 | tipifarnib 0.013 | [4] 0.044 | [5] -0.011 | [6] 0.001 | [7] -0.01 | silmitasertib 0.02 | [8] 0.007 | entospletinib 0.02

AFF1 isoform 2 (UniProt P51825)
inactive: nilotinib -0.069 | [1] 0.022 | dasatinib 0.059 | [2] 0.069 | [3] -0.043 | quisinostat -0.01 | tipifarnib 0.028 | [4] -0.005 | [5] 0.194 | [6] 0.008 | [7] 0.019 | vorinostat -0.074 | silmitasertib -0.046 | [8] -0.046 | entospletinib -0.064

AKR1B1 (UniProt P15121)
inactive: nilotinib 0.031 | [1] -0.022 | dasatinib 0.086 | [2] 0.028 | [3] -0.136 | quisinostat 0.016 | tipifarnib -0.036 | [4] 0.03 | [5] -0.009 | [6] 0.038 | [7] -0.018 | silmitasertib -0.004 | [8] -0.026 | entospletinib -0.065
active: vorinostat 0.24
